Measurements as given in PubChem BioAssay (Tox21).
Results filed as inconclusive are left out. Calls of active or inactive are those of the source. Unless noted, the call rests on the fitted dose curve; in most records, active means well fitted curve in the direction sought with a large enough effect in the repeat runs; inconclusive means weak or mixed curves; inactive means no such curve, though single readings can be large; an effect the other way counts as inactive or inconclusive.

What was measured:
[1] = qHTS assay to identify small molecule agonists of the vitamin D receptor (VDR) signaling pathway - cell viability counter screen (AID 743224); further: nearly all actives have a fitted effect of over 50% in size; further: potency means the concentration at half of the fitted maximal effect
In short: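 VDR-bla cells, 4 h after plating, exposed to compounds for 16 h at 37C; viability then read in the same wells as CellTiter-Glo luminescence after 30 min at room temperature, following the bla FRET read.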

[2] = qHTS assay to identify small molecule antagonists of the vitamin D receptor (VDR) signaling pathway - cell viability counter screen (AID 743225); further: nearly all actives have a fitted effect of over 50% in size; further: potency means the concentration at half of the fitted maximal effect
In short: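 HEK293T VDR-bla; cpd + 1a,25-(OH)2D3 3 nM final, 16 h 37C/5% CO2; B/G FRET substrate 2 h RT; then CellTiter-Glo 30 min RT, luminescence.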

[3] = qHTS assay to identify small molecule agonists of the endoplasmic reticulum stress response signaling pathway - cell viability counter screen (AID 1159517; calls by dose curve; further: nearly all actives have a fitted effect of over 50% in size; further: potency means the concentration at half of the fitted maximal effect)
In short: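 ESRE-bla HeLa cells, 1,500 per well, seeded overnight then treated with compounds for 5 hr at 37 C. After the beta-lactamase read, viability in the same wells is measured by CellTiter-Glo luminescence after 30 min at room temperature.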

[4] = target: Nuclear receptor ROR-gamma (Homo sapiens) (UniProt P51449); assay: qHTS assay to identify small molecule antagonists of the retinoid-related orphan receptor gamma (ROR-gamma) signaling pathway (AID 1159521; further: nearly all actives have a fitted effect of over 50% in size; further: potency means the concentration at half of the fitted maximal effect)
In short: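 Cells were plated, rested 4 h at 37 C, exposed to compounds for 2 h, then given 1 uM final doxycycline hyclate to induce RORγ expression. After 16 h, ONE-Glo luminescence from the ROR response element reporter was measured.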

[5] = qHTS assay to identify small molecule agonists of the AP-1 signaling pathway - cell viability counter screen (AID 1159525; calls by dose curve; further: nearly all actives have a fitted effect of over 55% in size; further: potency means the concentration at half of the fitted maximal effect)
In short: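 AP-1-bla ME-180 cells in Opti-MEM with 0.5% dialyzed FBS, compound exposure 5 h at 37 C in 15-point titration. Viability read in the same wells as ATP content by CellTiter-Glo luminescence, normalised to tetra-n-octylammonium bromide and DMSO controls.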

[6] = qHTS assay to identify small molecule agonists of the RXR signaling pathway - cell viability counter screen (AID 1159529); further: nearly all actives have a fitted effect of over 50% in size; further: potency means the concentration at half of the fitted maximal effect
In short: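 Steps: seed RXR-alpha-UAS-bla HEK 293T cells in assay medium containing 2% charcoal-stripped FBS; incubate 5 hr; add compounds in DMSO; incubate 16 hr at 37 C; after the bla read, add CellTiter-Glo and read luminescence at 30 min.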

[7] = qHTS assay to identify small molecule antagonists of the retinoic acid receptor (RAR) signaling pathway (AID 1159552; further: nearly all actives have a fitted effect of over 50% in size; further: potency means the concentration at half of the fitted maximal effect)
In short: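 Retinol at 1 uM final stimulated RARE-luciferase expression in C3RL4 cells exposed to test compounds for 6 hr at 37 C. Reduced luminescence, read 30 min after detection reagent, indicated pathway antagonism.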

[8] = qHTS assay to identify small molecule antagonists of the retinoid acid receptor (RAR) signaling pathway - cell viability counter screen (AID 1159551); further: nearly all actives have a fitted effect of over 35% in size; further: potency means the concentration at half of the fitted maximal effect
In short: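 C3RL4 RARE-luciferase cells, 1,000/well, incubated overnight, then dosed with compound plus 1 uM retinol (final). After 6 hr at 37 C, viability read by CellTiter-Glo ATP luminescence following 30 min at room temperature.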

[9] = qHTS assay to identify small molecule antagonists of the estrogen related receptor (ERR) signaling pathway - cell viability counter screen (AID 1224818);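 further: series mostly up to about 46 µM; viability measured after 17.5 h of compound exposure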
In short: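 ERR cells, 2,000 per well, compound added after 6 h and incubated 17.5 h at 37 C. Viability read by CellTiter-Fluor fluorescence after a further 30 min at 37 C.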

[10] = qHTS assay to identify small molecule antagonists of the estrogen related receptor (ERR) signaling pathway (AID 1224819)
In short: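 ERR reporter cell line (NTP) plated at 2,000 cells/well, settled 6 h at 37C/5% CO2, then exposed to LOPAC compounds for 18 h at 37C. One-Glo luciferase luminescence read after 30 min at room temperature.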

[11] = qHTS assay to identify small molecule agonists of the estrogen related receptor (ERR) signaling pathway (AID 1224820)
In short: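 ERR reporter cell line (from NTP), 2,000 cells/well, incubated 6 h before compound addition, then 18 h at 37 C. Luminescence measured 30 min after One-Glo reagent at room temperature.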

[12] = qHTS assay to identify small molecule agonists of the estrogen related receptor signaling pathway with the pleiotropic PPARgamma coactivator (PGC) (AID 1224823)
In short: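 PGC/ERR reporter cells seeded 6 h, then exposed to compounds (23 nL in DMSO) for 18 h at 37 C. One-Glo luciferase luminescence read after 30 min at room temperature.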

[13] = qHTS assay to identify small molecule antagonists of the retinoid-related orphan receptor gamma (ROR-gamma) signaling pathway - cell viability counter screen (AID 1159520); further: nearly all actives have a fitted effect of over 50% in size; further: potency means the concentration at half of the fitted maximal effect
In short: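 Tet-on ROR gamma CHO cells were given compounds for 2 hr, then doxycycline hyclate at 1 uM final, and incubated 16 hr at 37 C. Viability was measured as ATP content by CellTiter-Glo luminescence.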

[14] = qHTS assay to identify small molecule agonists of the AP-1 signaling pathway (AID 1159526; calls by dose curve)
[15] = qHTS assay to identify small molecule agonists of the retinoic acid receptor (RAR) signaling pathway (AID 1159553)
In short: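 C3RL4 RARE-luciferase cells were seeded at 1,000/well and grown overnight at 37 C, then exposed to compounds for 6 hr at 37 C, 5% CO2. Luciferase reagent was added and luminescence was read after 30 min at room temperature.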

[16] = target: Retinoic acid receptor RXR-alpha (Homo sapiens) (UniProt P19793); assay: qHTS assay to identify small molecule agonists of the RXR signaling pathway (AID 1159527; calls by dose curve; further: nearly all actives have a fitted effect of over 35% in size)
Chain of Retinoic acid receptor RXR-alpha (Homo sapiens) (P19793 whole entry, looked up): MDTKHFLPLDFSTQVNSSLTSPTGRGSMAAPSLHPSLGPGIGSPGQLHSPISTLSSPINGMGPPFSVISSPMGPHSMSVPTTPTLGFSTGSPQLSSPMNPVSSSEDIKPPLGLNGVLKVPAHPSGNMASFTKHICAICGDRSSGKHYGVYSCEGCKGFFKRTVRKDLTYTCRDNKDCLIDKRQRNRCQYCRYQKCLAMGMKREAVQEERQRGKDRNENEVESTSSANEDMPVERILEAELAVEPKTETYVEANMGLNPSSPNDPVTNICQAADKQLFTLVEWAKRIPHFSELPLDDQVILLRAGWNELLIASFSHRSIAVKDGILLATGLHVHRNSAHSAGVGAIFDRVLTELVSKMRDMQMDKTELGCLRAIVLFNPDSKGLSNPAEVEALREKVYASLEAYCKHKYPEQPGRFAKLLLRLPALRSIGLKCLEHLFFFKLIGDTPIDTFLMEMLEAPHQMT
In short: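 Cells plated at 2,000/well, rested 5 hr at 37 C, pin-dosed with DMSO compound solutions, incubated 16 hr, then loaded with B/G FRET substrate for 2 hr at RT before dual-emission fluorescence reading.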

Measured: Potency

[Cl][Au]([Cl])[Cl]
inactive: [3] | [5]
active: [1] 3.89 µM | [2] 11 µM | [4] 5.45 µM | [6] 24.5 µM | [7] 30.6 µM

S=c1[nH]c2ccccc2s1
inactive: [5] | [6] | [8] | [7] | [9] | [10] | [11] | [12]

CCCN(CCC)c1c([N+](=O)[O-])cc(C(F)(F)F)c(N)c1[N+](=O)[O-]
active: [1] 13.8 µM | [2] 21.8 µM | [3] 43.5 µM | [13] 30.5 µM | [4] 21.6 µM | [5] 13.8 µM | [6] 13.8 µM | [8] 60.9 µM | [7] 30.5 µM

O=C1C=CC(=O)N1
active: [1] 12.6 µM | [2] 35.6 µM | [13] 12.5 µM | [4] 5.59 µM | [6] 22.5 µM | [8] 31.4 µM | [7] 8.86 µM

OCCCCCCCCCCCCBr
inactive: [1] | [2] | [3] | [5] | [14] | [8] | [7] | [15]
active: [4] 62.1 µM

COc1ccc(CN2CCN(C(c3ccc(F)cc3)c3ccc(F)cc3)CC2)c(OC)c1OC
active: [1] 29.8 µM | [4] 23.7 µM | [6] 13.4 µM | [7] 26.6 µM
inactive: [8]

Cc1cc(CCN2CCN(c3nsc4ccccc34)CC2)cc2c1NC(=O)CC2(C)C
active: [1] 17.4 µM | [2] 19.5 µM | [13] 61.1 µM | [4] 9.69 µM | [5] 54.9 µM | [6] 11 µM

CC(C)=CCOc1ccc(/C=C/C(=O)c2ccc(OCC=C(C)C)cc2OCC(=O)O)cc1
inactive: [1] | [3] | [13] | [5] | [8] | [7] | [15]

O=C1CCCCCN1SSN1CCCCCC1=O
active: [4] 24.3 µM | [7] 24.3 µM
inactive: [3] | [6] | [8]

Cc1onc(-c2ccccc2Cl)c1C(=O)N[C@@H]1C(=O)N2[C@@H]1SC(C)(C)[C@@H]2C(=O)O
inactive: [1] | [2] | [3] | [13] | [5] | [16] | [6] | [8] | [7]

NNc1nc(-c2ccc(N)cc2)cs1
inactive: [1] | [2] | [3] | [13] | [5] | [6]

CCCCN1C(=O)[C@@H]([C@H](O)C2CCCCC2)NC(=O)C12CCN(Cc1ccc(Oc3ccc(C(=O)O)cc3)cc1)CC2
inactive: [3] | [13] | [4] | [5] | [6] | [8]
